Activity calls are given as the source filed them. The calls were made as follows: active = hit-call score of the fitted dose curve at least 0.9, where 1 is the maximum; inactive = score below 0.9.
Legend:
Conditions in all cases: mRNA level, 48 h; actives raise or lower the signal
[1] = read-out: Potassium channel subfamily K member 1 (KCNK1), KCNK1 (gene 3775); test: LTEA_HepaRG_KCNK1: Life Technologies and Expression Analysis (LTEA) Assay for Potassium channel subfamily K member 1 (KCNK1) using HepaRG (AID 2283511)
How it was run: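 Differentiated HepaRG cells, 48 h exposure in serum-free induction medium with 0.5% DMSO; 8 concentrations, half-log from 100 uM, duplicate. KCNK1 mRNA by qRT-PCR, normalized to ACTB, GAPDH, POLR2A; bidirectional fit vs DMSO.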

[2] = read-out: Keratin 19 (KRT19), KRT19 (gene 3880); test: LTEA_HepaRG_KRT19: Life Technologies and Expression Analysis (LTEA) Assay for Keratin 19 (KRT19) using HepaRG (AID 2283512)
How it was run: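 Differentiated human HepaRG cells, plated 48 h, were exposed in duplicate for 48 h in serum-free induction medium to eight half-log concentrations up to 100 uM in 0.5% DMSO. KRT19 mRNA was quantified by qRT-PCR, normalized to ACTB, GAPDH and POLR2A, and fitted bidirectionally versus DMSO.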

[3] = read-out: JUN Transcription Factor, JUN (gene 3725); test: LTEA_HepaRG_JUN: Life Technologies and Expression Analysis (LTEA) Assay for JUN Transcription Factor using HepaRG (AID 2283513)
How it was run: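 Cells plated 48 h, medium switched to serum-free induction medium, then dosed 48 h (100 uM top, half-log dilutions, 0.5% DMSO). RNA isolated; JUN measured by qRT-PCR against three housekeeping genes; gain or loss fitted relative to DMSO.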

[4] = read-out: Lipase C (LIPC), LIPC (gene 3990); test: LTEA_HepaRG_LIPC: Life Technologies and Expression Analysis (LTEA) Assay for Lipase C (LIPC) using HepaRG (AID 2283514)
How it was run: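 HepaRG cells, 48 h after plating, treated in duplicate for 48 h in serum-free induction medium over 8 half-log concentrations from 100 uM, 0.5% DMSO. LIPC mRNA by TaqMan qRT-PCR normalized to ACTB/GAPDH/POLR2A; bidirectional fit versus DMSO.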

[5] = read-out: Lipoprotein lipase (LPL), LPL (gene 4023); test: LTEA_HepaRG_LPL: Life Technologies and Expression Analysis (LTEA) Assay for Lipoprotein lipase (LPL) using HepaRG (AID 2283515)
How it was run: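 Differentiated HepaRG cells, plated 48 h, then exposed 48 h in serum-free induction medium to 8 concentrations (top 100 uM, half-log steps) in 0.5% DMSO, duplicate. LPL mRNA measured by qRT-PCR, normalized to ACTB, GAPDH and POLR2A.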

[6] = read-out: MicroRNA 122 (MIR122), gene 406906; test: LTEA_HepaRG_MIR122: Life Technologies and Expression Analysis (LTEA) Assay for MicroRNA 122 (MIR122) using HepaRG (AID 2283516); also: the transcript read is the microRNA miR-122
How it was run: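 HepaRG plated 48 h, switched to serum-free induction medium, then treated in duplicate for 48 h (100 uM top, half-log steps, 0.5% DMSO vehicle). RNA isolated, qRT-PCR performed, concentration-response fitted both directions relative to DMSO.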

[7] = read-out: matrix metalloproteinase-10 (MMP10), MMP10 (gene 4319); test: LTEA_HepaRG_MMP10: Life Technologies and Expression Analysis (LTEA) Assay for matrix metalloproteinase-10 (MMP10) using HepaRG (AID 2283517)
How it was run: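 Differentiated HepaRG cells in serum-free induction medium exposed 48 h in duplicate to 8-point half-log series up to 100 uM in 0.5% DMSO. mRNA quantified by qRT-PCR, normalised to ACTB, GAPDH, POLR2A; bidirectional fit versus DMSO.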

[8] = read-out: MYC, MYC (gene 4609); test: LTEA_HepaRG_MYC: Life Technologies and Expression Analysis (LTEA) Assay for MYC using HepaRG (AID 2283518)
How it was run: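 Differentiated human HepaRG cells, plated 48 h then switched to serum-free induction medium, were exposed in duplicate for 48 h to 8-point half-log series up to 100 uM in 0.5% DMSO. MYC mRNA measured by qRT-PCR, normalized to ACTB/GAPDH/POLR2A.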

[9] = read-out: matrix metalloproteinase-3 (MMP3), MMP3 (gene 4314); test: LTEA_HepaRG_MMP3: Life Technologies and Expression Analysis (LTEA) Assay for matrix metalloproteinase-3 (MMP3) using HepaRG (AID 2283519)
How it was run: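 HepaRG cells (~100,000/well) in serum-free induction medium were dosed in duplicate for 48 h with an 8-point half-log series from 100 uM, 0.5% DMSO. MMP3 mRNA was quantified by Fluidigm TaqMan qRT-PCR, normalized to three housekeeping genes.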

[10] = read-out: Paternally Expressed 10 (PEG10), PEG10 (gene 23089); test: LTEA_HepaRG_PEG10: Life Technologies and Expression Analysis (LTEA) Assay for Paternally Expressed 10 (PEG10) using HepaRG (AID 2283520)
How it was run: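 HepaRG, 48 h post-plating → serum-free induction medium → 48 h chemical exposure (duplicate, 8-pt, max 100 uM, half-log, 0.5% DMSO) → lysis in RLT → TaqMan qRT-PCR for PEG10, ACTB/GAPDH/POLR2A normalisation.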

[11] = read-out: Nuclear factor NF-kappa-B p105 subunit (Homo sapiens) (UniProt P19838); test: LTEA_HepaRG_NFKB1: Life Technologies and Expression Analysis (LTEA) Assay for Nuclear Factor Kappa B Subunit 1 (NFKB1) using HepaRG (AID 2283521)
How it was run: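 Differentiated human HepaRG cells in serum-free induction medium with 0.5% DMSO were exposed for 48 h to eight half-log concentrations, top 100 uM, in duplicate. NFKB1 mRNA measured by Fluidigm TaqMan qRT-PCR, normalised to ACTB, GAPDH and POLR2A; bidirectional fit versus DMSO.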

[12] = read-out: Protein phosphatase 2A (PPP2R4), PTPA (gene 5524); test: LTEA_HepaRG_PPP2R4: Life Technologies and Expression Analysis (LTEA) Assay for Protein phosphatase 2A (PPP2R4) using HepaRG (AID 2283522)
How it was run: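 Readout is PPP2R4 transcript level by microfluidic qRT-PCR after 48 h chemical treatment of human HepaRG liver cells. Concentrations spanned 100 uM downward in half-log steps; gain or loss of signal was fitted relative to DMSO.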

[13] = read-out: Phosphatase and tensin (PTEN), PTEN (gene 5728); test: LTEA_HepaRG_PTEN: Life Technologies and Expression Analysis (LTEA) Assay for Phosphatase and tensin (PTEN) using HepaRG (AID 2283523)
How it was run: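 HepaRG cells, 48 h after plating, exposed in duplicate for 48 h in serum-free induction medium to 8 half-log concentrations up to 100 uM (0.5% DMSO). PTEN mRNA by qRT-PCR, normalized to ACTB, GAPDH, POLR2A; bidirectional fit versus DMSO.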

[14] = read-out: solute carrier (SLC22A1), SLC22A1 (gene 6580); test: LTEA_HepaRG_SLC22A1: Life Technologies and Expression Analysis (LTEA) Assay for solute carrier (SLC22A1) using HepaRG (AID 2283524)
How it was run: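 Differentiated human HepaRG cells in serum-free induction medium, exposed 48 h in duplicate to 8-point half-log series from 100 µM top in 0.5% DMSO. SLC22A1 mRNA by TaqMan qRT-PCR normalized to ACTB, GAPDH, POLR2A; bidirectional fit versus DMSO.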

[15] = read-out: Pyruvate Dehydrogenase Kinase 4 (PDK4), PDK4 (gene 5166); test: LTEA_HepaRG_PDK4: Life Technologies and Expression Analysis (LTEA) Assay for Pyruvate Dehydrogenase Kinase 4 (PDK4) using HepaRG (AID 2283525)
How it was run: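 HepaRG cells plated 48 h, then switched to serum-free induction medium and exposed in duplicate for 48 h to 8 half-log concentrations from 100 uM in 0.5% DMSO. PDK4 mRNA measured by qRT-PCR, normalized to ACTB, GAPDH and POLR2A; bidirectional fit versus DMSO.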

[16] = read-out: NAD(P)H dehydrogenase [quinone] 1 (NQO1), NQO1 (gene 1728); test: LTEA_HepaRG_NQO1: Life Technologies and Expression Analysis (LTEA) Assay for NAD(P)H dehydrogenase [quinone] 1 (NQO1) using HepaRG (AID 2283526)
How it was run: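 HepaRG, 48 h post-plating → serum-free induction medium → test chemical 48 h (duplicate, 100 uM top, half-log x8, 0.5% DMSO) → RNA isolation → qRT-PCR, ACTB/GAPDH/POLR2A normalization; bidirectional curve fit vs DMSO baseline.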

[17] = read-out: succinate dehydrogenase complex iron sulfur subunit B (SDHB), SDHB (gene 6390); test: LTEA_HepaRG_SDHB: Life Technologies and Expression Analysis (LTEA) Assay for succinate dehydrogenase complex iron sulfur subunit B (SDHB) using HepaRG (AID 2283528)
How it was run: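 HepaRG cells (~100,000/well, plated 48 h) exposed in duplicate for 48 h in serum-free induction medium to 8-point half-log series from 100 uM in 0.5% DMSO; mRNA by qRT-PCR normalised to ACTB, GAPDH, POLR2A; bidirectional fit versus DMSO.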

[18] = read-out: Signal transducer and activator of transcription 3 (Homo sapiens) (UniProt P40763); test: LTEA_HepaRG_STAT3: Life Technologies and Expression Analysis (LTEA) Assay for Signal transducer and activator of transcription (STAT3) using HepaRG (AID 2283529)
How it was run: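 Differentiated HepaRG cells, serum-free induction medium, dosed 48 h in duplicate, 8 half-log concentrations from 100 uM in 0.5% DMSO. STAT3 mRNA by qRT-PCR, normalised to ACTB, GAPDH, POLR2A; bidirectional fit versus DMSO.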

[19] = read-out: solute carrier (SLCO1B1), SLCO1B1 (gene 10599); test: LTEA_HepaRG_SLCO1B1: Life Technologies and Expression Analysis (LTEA) Assay for solute carrier (SLCO1B1) using HepaRG (AID 2283530)
How it was run: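 Differentiated human HepaRG cells, plated 48 h, switched to serum-free induction medium and exposed in duplicate for 48 h to 8 half-log concentrations (top 100 uM) in 0.5% DMSO. SLCO1B1 mRNA by TaqMan qRT-PCR, normalized to ACTB/GAPDH/POLR2A.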

[20] = read-out: Nuclear factor erythroid 2-related factor 2 (Homo sapiens) (UniProt Q16236); test: LTEA_HepaRG_NFE2L2: Life Technologies and Expression Analysis (LTEA) Assay for Nuclear factor erythroid 2-related factor 2 (NFE2L2) Transcription Factor using HepaRG (AID 2283527);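 also: TaqMan qRT-PCR transcript level normalised to ACTB GAPDH and POLR2A housekeeping genes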
How it was run: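 Differentiated human HepaRG cells, serum-free induction medium, exposed 48 h in duplicate to eight half-log concentrations up to 100 uM in 0.5% DMSO. NFE2L2 mRNA by Fluidigm TaqMan qRT-PCR, normalised to ACTB, GAPDH, POLR2A; bidirectional change versus DMSO.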

Measured: AC50

Chain of Nuclear factor erythroid 2-related factor 2 (Homo sapiens) (Q16236 whole entry, looked up): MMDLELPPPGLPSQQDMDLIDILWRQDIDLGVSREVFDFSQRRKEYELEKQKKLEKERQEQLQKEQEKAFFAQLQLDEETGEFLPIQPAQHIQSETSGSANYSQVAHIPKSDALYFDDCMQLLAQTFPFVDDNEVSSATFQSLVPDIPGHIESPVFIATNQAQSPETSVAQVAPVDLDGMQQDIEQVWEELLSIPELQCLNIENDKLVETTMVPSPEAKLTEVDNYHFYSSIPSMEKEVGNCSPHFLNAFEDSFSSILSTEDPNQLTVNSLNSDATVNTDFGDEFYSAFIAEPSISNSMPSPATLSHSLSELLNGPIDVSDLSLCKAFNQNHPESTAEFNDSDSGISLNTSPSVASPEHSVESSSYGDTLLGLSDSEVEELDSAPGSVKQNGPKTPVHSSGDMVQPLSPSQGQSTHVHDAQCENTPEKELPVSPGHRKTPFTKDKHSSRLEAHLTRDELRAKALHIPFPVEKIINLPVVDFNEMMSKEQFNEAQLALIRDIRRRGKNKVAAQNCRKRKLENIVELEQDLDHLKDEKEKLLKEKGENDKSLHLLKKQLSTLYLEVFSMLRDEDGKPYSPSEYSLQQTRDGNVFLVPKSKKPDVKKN
Chain of Nuclear factor NF-kappa-B p105 subunit (Homo sapiens) (P19838 whole entry, looked up): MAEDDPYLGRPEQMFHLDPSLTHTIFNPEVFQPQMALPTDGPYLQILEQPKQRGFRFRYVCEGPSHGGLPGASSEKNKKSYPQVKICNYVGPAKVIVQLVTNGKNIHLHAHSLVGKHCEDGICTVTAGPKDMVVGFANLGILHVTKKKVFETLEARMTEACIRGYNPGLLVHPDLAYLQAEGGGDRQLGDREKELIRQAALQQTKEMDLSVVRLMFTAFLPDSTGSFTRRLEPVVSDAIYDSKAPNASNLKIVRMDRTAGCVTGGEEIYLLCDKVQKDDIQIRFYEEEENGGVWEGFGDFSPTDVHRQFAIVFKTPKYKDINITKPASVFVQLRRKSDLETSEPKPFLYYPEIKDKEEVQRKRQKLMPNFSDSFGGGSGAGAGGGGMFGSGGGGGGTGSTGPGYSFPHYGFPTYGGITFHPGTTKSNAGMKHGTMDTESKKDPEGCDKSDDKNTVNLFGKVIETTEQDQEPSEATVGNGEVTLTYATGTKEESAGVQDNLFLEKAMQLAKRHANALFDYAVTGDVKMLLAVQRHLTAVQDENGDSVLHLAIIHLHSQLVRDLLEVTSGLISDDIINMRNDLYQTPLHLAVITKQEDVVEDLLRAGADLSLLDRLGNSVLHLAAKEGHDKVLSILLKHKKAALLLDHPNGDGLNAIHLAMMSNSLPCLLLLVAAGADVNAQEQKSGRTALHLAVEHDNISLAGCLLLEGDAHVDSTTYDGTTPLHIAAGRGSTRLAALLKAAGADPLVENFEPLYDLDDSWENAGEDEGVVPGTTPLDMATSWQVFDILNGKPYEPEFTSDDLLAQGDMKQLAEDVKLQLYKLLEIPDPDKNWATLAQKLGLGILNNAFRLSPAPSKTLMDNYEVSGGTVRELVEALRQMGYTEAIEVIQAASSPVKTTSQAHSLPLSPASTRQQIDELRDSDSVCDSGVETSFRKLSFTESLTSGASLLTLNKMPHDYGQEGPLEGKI
Chain of Signal transducer and activator of transcription 3 (Homo sapiens) (P40763 whole entry, looked up): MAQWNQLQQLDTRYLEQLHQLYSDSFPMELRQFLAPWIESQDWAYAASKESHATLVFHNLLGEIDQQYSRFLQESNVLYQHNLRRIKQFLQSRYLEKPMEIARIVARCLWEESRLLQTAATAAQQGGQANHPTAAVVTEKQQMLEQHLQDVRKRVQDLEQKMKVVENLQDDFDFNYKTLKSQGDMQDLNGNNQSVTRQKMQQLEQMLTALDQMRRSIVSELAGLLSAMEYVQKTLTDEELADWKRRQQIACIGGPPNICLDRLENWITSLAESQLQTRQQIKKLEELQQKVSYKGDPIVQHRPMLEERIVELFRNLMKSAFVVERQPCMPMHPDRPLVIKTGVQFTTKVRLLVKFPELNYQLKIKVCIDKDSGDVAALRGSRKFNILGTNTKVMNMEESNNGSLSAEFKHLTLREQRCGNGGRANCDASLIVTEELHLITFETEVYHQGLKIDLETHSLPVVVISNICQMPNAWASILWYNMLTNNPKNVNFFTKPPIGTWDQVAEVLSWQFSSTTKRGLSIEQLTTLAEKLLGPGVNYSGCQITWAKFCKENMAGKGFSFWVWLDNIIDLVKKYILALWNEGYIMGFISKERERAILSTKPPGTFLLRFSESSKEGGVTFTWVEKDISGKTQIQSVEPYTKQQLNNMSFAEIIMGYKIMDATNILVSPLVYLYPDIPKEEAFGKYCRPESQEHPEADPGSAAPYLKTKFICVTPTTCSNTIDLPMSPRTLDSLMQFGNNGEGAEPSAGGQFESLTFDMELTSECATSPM

Clc1cc(Cl)c(Cl)cc1Cl
not listed: [20]
inactive: all other assays above

O=C(OCCCCCOC(=O)c1ccccc1)c1ccccc1
active: [1] 2570 nM | [3] 1290 nM | [4] 2100 nM | [5] 973 nM | [6] 449 nM | [8] 2260 nM | [9] 2230 nM | [11] 2080 nM | [12] 2430 nM | [13] 1850 nM | [15] 309 nM | [16] 1800 nM | [18] 7250 nM | [19] 1290 nM
inactive: [2] | [7] | [10] | [14]

Cc1ccc(C)c(C)c1
not listed: [20]
inactive: all other assays above

CC1(C)CC(N=C=O)CC(C)(CN=C=O)C1 (stereo unspecified)
not listed: [20]
inactive: all other assays above

Nc1ccc(S(=O)(=O)c2ccc(N)cc2)cc1
active: [11] 353 nM | [18] 767 nM
inactive: all other assays above

CCCCCCCCCCC
inactive: all assays above

CCCCOC(=O)CCCCCCCCC(=O)OCCCC
not listed: [13]
inactive: all other assays above

Cc1ccc(Cl)cc1
not listed: [11] | [13] | [20]
inactive: all other assays above

CC(CO)OC(C)CO (stereo unspecified) (tested in a mixture with another compound)
not listed: [13] | [20]
inactive: all other assays above

CCOC(=O)C(C)(C)Oc1ccc(Cl)cc1
active: [15] 24600 nM
not listed: [13]
inactive: all other assays above

COCCOC[C@H](CC1(C(=O)NC2CCC(C(=O)O)CC2)CCCC1)C(=O)Oc1ccc2c(c1)CCC2 (stereo partly specified)
not listed: [11] | [20]
inactive: all other assays above

CCCCC(CC)COC(=O)CC(C(=O)OCC(CC)CCCC)S(=O)(=O)O (stereo unspecified)
active: [3] 77600 nM | [5] 82100 nM | [10] 89000 nM | [12] 80900 nM | [13] 80900 nM | [14] 50000 nM | [17] 86700 nM | [19] 85500 nM
not listed: [8]
inactive: all other assays above

CCCCCCCCCCCCCO
not listed: [11] | [13]
inactive: all other assays above

CN1CCN(Cc2cc(-c3ccc4[nH]c(=O)oc4c3)co2)[C@@H](c2ccc(F)cc2)C1
active: [2] 23900 nM | [10] 82700 nM | [14] 50000 nM | [15] 88500 nM
not listed: [13] | [20]
inactive: all other assays above

From PubChem BioAssay (EPA / NIEHS)
